# Bioassay records deposited in PubChem by Sanford-Burnham Center for Chemical Genomics.
# NPR2 activator – GC-B (human) receptor activation. activation, % at 10 µM. HEK293-GC-B cells, CNP EC30, cGMP TR-FRET; 0% at EC30 CNP, 100% saturating CNP. 370,000 tested, 0.11% active. P20594;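 active = activation at 10 µM reaching about 35% in either raw or pattern-adjusted values, limit read from the data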
# A3A deaminase – blocks human APOBEC3A ssDNA deamination | P31941 | recombinant A3A, FAM/TAMRA ssDNA deamination fluorescence | inhibition, % at 20 µM | 330,000 tested, 0.41% active | AID 493011;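 active = at least 40% inhibition at 20 µM here, with at most 30% in a related deaminase screen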;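 note: plate controls were A3A with DMSO for no effect and wells lacking A3A enzyme for full effect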
# APOBEC3G inh – APOBEC3G (human) deaminase inhibition. AID 493012. recombinant A3G, ssDNA deamination FAM/TAMRA fluorescence. 330,000 tested, 0.28% active. Q9HC16. inhibition, % at 20 µM;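 active = inhibition of at least 40% at 20 µM, with no more than 30% in the related APOBEC3A deaminase screen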;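 note: plate controls were DMSO wells with A3G for no effect and wells lacking A3G enzyme for full effect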
# GC-A act – GC-A (human) enzyme activation | activation, % at 10 µM | P16066 | 370,000 tested, 0.14% active | HEK293 GC-A cells, cGMP TR-FRET, EC30 ANP; 0% at EC30 ANP, 100% saturating ANP | AID 1671463; in the data active = activation above about 40%
# Target sequence (P16066 whole entry, looked up): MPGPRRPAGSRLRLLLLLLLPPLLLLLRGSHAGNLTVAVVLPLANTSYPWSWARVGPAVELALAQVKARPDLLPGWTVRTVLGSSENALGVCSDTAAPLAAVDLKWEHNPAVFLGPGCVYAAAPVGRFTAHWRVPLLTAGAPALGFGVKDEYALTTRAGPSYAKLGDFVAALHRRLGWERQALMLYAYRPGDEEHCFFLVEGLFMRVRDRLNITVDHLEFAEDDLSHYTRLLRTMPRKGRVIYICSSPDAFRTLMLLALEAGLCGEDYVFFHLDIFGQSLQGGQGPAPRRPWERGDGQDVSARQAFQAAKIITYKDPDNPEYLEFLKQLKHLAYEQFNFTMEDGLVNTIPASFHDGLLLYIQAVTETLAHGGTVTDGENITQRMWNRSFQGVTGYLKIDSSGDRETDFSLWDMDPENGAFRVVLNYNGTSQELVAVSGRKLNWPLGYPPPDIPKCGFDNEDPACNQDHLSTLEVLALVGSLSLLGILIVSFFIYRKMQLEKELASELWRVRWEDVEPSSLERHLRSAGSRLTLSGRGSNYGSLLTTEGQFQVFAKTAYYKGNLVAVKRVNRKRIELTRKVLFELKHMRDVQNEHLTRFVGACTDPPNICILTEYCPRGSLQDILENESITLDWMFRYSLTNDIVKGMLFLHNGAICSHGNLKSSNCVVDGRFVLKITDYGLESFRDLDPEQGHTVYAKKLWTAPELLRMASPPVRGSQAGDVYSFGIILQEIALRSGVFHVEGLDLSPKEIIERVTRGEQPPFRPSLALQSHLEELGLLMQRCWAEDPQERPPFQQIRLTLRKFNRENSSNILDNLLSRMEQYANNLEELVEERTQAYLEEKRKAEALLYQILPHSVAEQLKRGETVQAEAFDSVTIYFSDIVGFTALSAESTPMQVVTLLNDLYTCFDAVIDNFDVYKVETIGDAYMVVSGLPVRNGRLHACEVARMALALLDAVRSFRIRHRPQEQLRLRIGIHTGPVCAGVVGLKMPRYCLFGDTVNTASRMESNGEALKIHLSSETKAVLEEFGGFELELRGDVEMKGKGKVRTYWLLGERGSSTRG
# FAS-TE inh – FAS thioesterase (human) inhibition | P49327 | recombinant FAS-TE, OMFH fluorogenic substrate, fluorescence endpoint | inhibition, % at 15 µM | 360,000 tested, 0.67% active | AID 602261;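 active = compounds whose normalised, plate-corrected inhibition of enzyme fluorescence in the single-dose primary screen is 50% or more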;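 note: 0% = DMSO with enzyme and 100% = substrate without enzyme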
# A3G conf – confirmation of human APOBEC3G DNA deaminase inhibitors | shares compounds with APOBEC3G inh | recombinant A3G ssDNA deaminase, UDG/FAM-TAMRA fluorescence | inhibition, % at 20 µM | 890 tested, 72% active;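 active = inhibition reaching a set limit in any replicate at 20 µM, the limit being 80% of the first screen's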
# UDG ctr A3G – inhibits E. coli UDG, flagging false APOBEC3G inhibitors | shares compounds with APOBEC3G inh | UDG counterscreen, FAM/TAMRA oligo fluorescence | inhibition, % at 20 µM | 710 tested, under 10 active;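 active = compounds giving 40% or more inhibition at 20 µM in any one of the three replicates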;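 note: plate controls were DMSO wells with UDG and oligo for no effect and DMSO wells lacking both for full effect; inhibitors lower the FAM signal released by uracil excision and alkaline cleavage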
# Active calls of the source: *; . = not tested or not shown. Only some compounds are listed: those with a hit (about 1.4% of all), similar ones and a draw of the others.
SMILES,NPR2 activator,A3A deaminase,APOBEC3G inh,GC-A act,FAS-TE inh,A3G conf,UDG ctr A3G
C=CCNC(=O)c1ccc2c(c1)N(CC)C(=O)c1ccccc1S2,4,0,-2,2,-1,.,.
Cc1ccccc1CN1[C@@H](C)[C@H](c2ccccc2)Oc2cccc(N3CCCC3)c2S1(=O)=O,1,.,.,-1,.,.,.
COc1cccc2c1C(=O)c1ccc3ccccc3c1C2=O,.,-10,65*,.,14,22*,-3
CC(=Nc1ccc(Cl)cc1N)c1c(O)cc(C)oc1=O,1,.,.,-2,.,.,.
CNc1ccccc1/C(O)=C(\C#N)C(=O)NCc1cccc2ccccc12,-3,.,.,2,.,.,.
O=C(OCc1cn(Cc2ccc(F)c(F)c2)nn1)N1CCOCC1,-2,.,.,-2,.,.,.
CCC(Oc1ccccc1)C(=O)Nc1ccc(C)c(S(=O)(=O)N2CCOCC2)c1 (stereo not drawn),-4,2,81*,3,4,-1,.
COCCn1c(SCC(=O)Nc2ccc(F)cc2F)nc2c([nH]c3ccccc32)c1=O,-1,1,-3,5,-3,.,.
COc1ccc2c3c(cccc13)N(C)N=C2C,-1,26,45*,2,-14,40*,.
Cc1cc(C)nc(N2CCN(C(=O)CSc3nc4ccccc4nc3N3CC(C)OC(C)C3)CC2)n1 (stereo not drawn),2,.,.,1,.,.,.
Cc1nnsc1C(=O)NNc1ccc(C(C)(C)C)cc1,-4,-1,53*,3,-14,18,-2
C=CCn1c(CSc2ccccc2[N+](=O)[O-])n[nH]c1=S,-8,21,46*,-14,-2,68*,2
C/C(=C/c1nc(N)n(Cc2ccccc2)c1Cc1ccccc1)Cn1[nH]c(=O)n(-c2ccccc2)c1=O,3,.,.,3,.,.,.
CCOC(=O)C1=CC[C@H]2c3c(c4ccccc4n3C)C(=O)C1N2C,-3,-2,-4,2,-10,.,.
CCOC(=O)c1cccc(NC(=O)CS(=O)(=O)Cc2nc(-c3cccc(OC)c3)oc2C)c1,37*,-4,-8,25,10,.,.
O=C(CN1CCN(c2ccc(O)cc2)CC1)Nc1ccc(SC(F)F)cc1,10,3,43*,0,-8,6,.
Cc1ccc(NC(=O)CSc2nc3[nH]ncc3c(=O)[nH]2)cc1,3,2,52*,2,-6,2,.
CN1CCC(N[C@@H](Cc2c[nH]c3ccccc23)C(=O)NCCCc2ccccc2)(C(=O)NCCc2c[nH]c3ccccc23)CC1,-2,.,.,-3,.,.,.
Cc1ccsc1/C=N/n1c(-c2ccccn2)n[nH]c1=S,-9,1,60*,2,-12,63*,1
CCOc1ccc(NC(=O)CC2C(=O)N(c3ccccc3)C(=O)N2Cc2ccco2)cc1 (stereo not drawn),3,-5,-8,2,-1,.,.
CCCCCC[C@@H](CC)CN(C(=O)Oc1ccccc1)c1ccccc1,-2,.,.,-1,.,.,.
O=C(Nc1ccc(F)cc1Cl)C1CCCN1S(=O)(=O)c1cccc2cccnc12 (stereo not drawn),6,.,.,-1,.,.,.
CN(C)C(=O)CCc1ccc2c3c([nH]c2c1)[C@]1(CCC2CCCC2)[C@@H](C(=O)N2CCOCC2)C[C@H](CC(=O)NCc2cccc(C(F)(F)F)c2)C(=O)N1CC3,-5,0,-1,1,22,.,.
CC(/C=N/n1c(-c2ccco2)n[nH]c1=S)=C\c1ccco1,1,17,62*,-3,-6,58*,-3
O=S(=O)(c1ccccc1)N(c1ccccc1)S(=O)(=O)c1ccccc1,2,.,.,-4,27,.,.
SMILES,NPR2 activator,A3A deaminase,APOBEC3G inh,GC-A act,FAS-TE inh,A3G conf,UDG ctr A3G
O=C(Oc1c(Br)cc(C(=S)N2CCOCC2)cc1Br)c1ccc(Cl)cc1,2,2,62*,0,21,20*,-2
CCOC(=O)c1cccc(NC(=O)Cn2cc3c(n2)CCC(C)C3)c1 (stereo not drawn),-2,2,47*,-3,2,-2,.
COc1ccc(CNC(=O)c2cccc3c(-c4cccc(C(N)=O)c4)coc23)cc1OC,38*,.,.,33,-7,.,.
CCn1c(=O)c([N+](=O)[O-])c(N2CCSCC2)c2ccccc21,2,6,0,-3,15,.,.
O=C(NCc1nnc(SCC(=O)N2CCCCCC2)o1)c1ccco1,7,-1,77*,2,-5,3,6
O=C(CSc1nnc(-c2cccnc2)n1-c1ccc(Cl)cc1)Nc1ccccc1-c1ccccc1,-7,.,.,-13,.,.,.
CCCC(C)c1nnc(NC(=O)C2CC(=O)N(CCc3ccc(F)cc3)C2)s1 (stereo not drawn),-1,2,45*,-3,-2,22*,3
S=c1[nH]nc(-c2ccncc2)n1/N=C/C=C/c1ccco1,1,11,57*,0,-4,74*,2
COC(=O)[C@]12C[C@H](CC(=O)N3CCOCC3)C(=O)N(Cc3ccccc3)C1=C[C@H](C(C)(C)C)O[C@@H]2C,-9,.,.,-4,.,.,.
Cc1ccc(CN2CCCCC(NC(=O)c3ccc(COc4ccccc4)cc3)C2=O)cc1 (stereo not drawn),-1,.,.,8,.,.,.
O=C(OC12CCCN(C1)/C(=C/c1ccccc1)C2)c1ccccc1 (stereo not drawn),-8,.,.,4,.,.,.
Cc1cc(NC(=O)Nc2ccccc2)n(C(C)(C)C)n1,-1,6,61*,3,-7,0,.
COc1ccc2c(C)cc3n[nH]c(=S)n3c2c1,-6,-7,52*,1,0,87*,-1
COC(=O)c1cc(-c2ccc(OC)cc2)on1,2,6,1,30,0,.,.
O=C(C1CCN(c2ncnc3c2nc2n3CCCCC2)CC1)N1CCN(c2ccccc2F)CC1,0,4,46*,4,11,1,.
Nc1c(C(=O)N2CCCCC2)sc(=S)n1-c1ccccc1,3,1,56*,8,-8,27,.
O=S(=O)(/N=S1/CC=CCN1S(=O)(=O)c1ccccc1)c1ccccc1 (stereo not drawn),.,-7,62*,.,-2,75*,-3
S=c1[nH]nc(CSCCOc2ccccc2)o1,-3,-1,4,1,0,.,.
S=c1[nH]c2ccccc2n1Cc1ccccc1,-7,-2,50*,4,22,54*,1
O=C(O)COc1ccccc1C=NNC(=O)Cc1cc(=O)[nH][nH]1,2,.,.,4,.,.,.
